# Laboratory results taken from PubChem BioAssay AID652126 (The Scripps Research Institute Molecular Screening Center, 2013).
# In all, about 370,000 compounds went through this assay and about 3,700 (1%) were called active. Only a selection was taken, and actives are over-represented in it overall. A number with no mark means an inactive call.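 The calls were made as follows: active = activation above the mean over all tested compounds plus 3 SD (cut at about 0.9% in these data); inactive = the rest.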
# Tested on: Nuclear hormone receptor DAF-12 (Strongyloides stercoralis)
# Assay: S. stercoralis DAF-12 nuclear receptor activators, primary screen, cell-based, luminescence, HEK293, GRIP1 co-expression, lit1-tk-luc (AID 652126);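 also: 0% = DMSO-only wells and 100% = 3 µM delta7-dafachronic acid wells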
# Conditions: HEK293 ssDAF-12/GRIP1 lit1-tk-luc reporter, at 6.8 µM, hits give high values, % of 3 µM dafachronic acid response
row,SMILES,activation
1,CC(C)Cc1cc(C(=O)NCCc2ccccc2)no1,1.34% (active)
2,CCCCN1CCN(C(=O)c2ccc3c(c2)NC(=O)C(C)(C)O3)CC1,-1.34%
3,COc1cccc(-c2cnc(OC(C)(C)C)nc2OC(C)(C)C)c1,-1.2%
4,COC(=O)C1CN(CC(C)C)CCS(=O)(=O)N1Cc1ccc(C)cc1 (configuration not stated),-0.69%
5,Cc1ccc(Cn2cc(CN3[C@@H](C)COc4cc(Br)ccc4S3(=O)=O)nn2)cc1,-1.02%
6,CCN(CC)S(=O)(=O)c1ccc(NC(=O)c2cnc(C)cn2)cc1,1.35% (active)
7,COc1ccccc1NC(=O)c1ccc(C)s1,1.3% (active)
8,O=C(CSc1nc2ccccc2s1)NN=Cc1ccc(O)cc1O,-1.4%
9,COC(=O)C1CN(Cc2ccc(F)cc2)CCS(=O)(=O)N1Cc1ccc(Cl)cc1 (configuration not stated),-1.29%
10,O=c1c2c(nc3cc(-c4cccc(Cl)c4)[nH]n13)CCCC2,1.57% (active)
11,CC(C)(COC(=O)Nc1ccccc1)COC(=O)Nc1ccccc1,-0.77%
12,c1ccc(-c2csc(N3CCc4ccccc4C3)n2)cc1,0.8%
13,COc1ccc(Br)cc1CN1CCN(C(=O)c2cccc(OC)c2OC)CC1,-0.37%
14,COc1ccc(S[C@]2(C(=O)N(C)C)CC(=O)N(c3ccc(OC)cc3)[C@@H]2c2ccc(OC)cc2)cc1,-1.42%
15,CCCCNC(=O)C[C@@H]1C(=O)N(CCc2ccc(Cl)cc2)C2=CCCC[C@]21C(=O)OCC,-2.02%
16,CCOC(=O)CC1(NC(=O)c2cc(COc3cncc(Cl)c3)on2)CCCCC1,-1.57%
17,CSc1nc2nc3c(c(=O)n2[nH]1)CCC3,-1.17%
18,O=C(c1c[nH]c2ccccc12)N1CCC(Oc2cccnc2)CC1,-1.03%
19,COc1cccc(NC(=O)c2cc(S(=O)(=O)N3CCc4ccccc43)cn2C)c1,-1.71%
20,O=C(Nc1ccccc1)N1CCN(Cc2nc3ccccc3c(=O)[nH]2)CC1,-0.67%
21,COc1cccc(CSc2nnc(-c3cccnc3)n2Cc2ccccc2)c1,-1.73%
22,O=C1CC[C@@H](COc2ccc3[nH]cc(-c4ccccc4)c3c2-c2ccccc2)N1,-0.33%

row,SMILES,activation
1,CC(NC(=O)COC(=O)c1ccc2ccccc2n1)c1ccccc1 (configuration not stated),-0.49%
2,CCOC(=O)c1c(NC(=S)Nc2ccccc2C)sc2c1CCC2,1.91% (active)
3,O=C(COc1ccccc1Cl)Nc1ccccc1C(=O)NC1CC1,-0.61%
4,CC[C@@H](CCC(=O)N(c1ccccc1)c1ccccc1)C1CC1,-1.64%
5,COc1ccc(NC(=O)c2ccc(OC)cc2)cc1,0.92% (active)
6,CC(=O)Nc1ccc(OC[C@@H](O)CN2CCC(C(O)(c3ccccc3)c3ccccc3)CC2)cc1,-0.46%
7,CCOC(=O)c1ccn(S(=O)(=O)c2ccc(C)cc2)c1-c1ccccc1,-1.27%
8,Cc1ccc(C(=O)NNc2ncnc3ccccc23)cc1,1.85% (active)
9,COC(=O)[C@]12C[C@H](CC(=O)N3CCOCC3)C(=O)N(Cc3ccc(Cl)cc3Cl)C1=C[C@H](COCc1ccccc1)O[C@@H]2C,-0.98%
10,CC(c1c[nH]c2ccccc12)c1c(-c2ccccc2)n(C)c2ccccc12 (configuration not stated),-0.45%
11,CCC(NC(=O)C1C2C=CC3(CN(Cc4ccccc4)C(=O)C13)O2)c1ccccc1 (configuration not stated),-1.54%
12,Cc1cc(NC(=O)Nc2ccccc2[N+](=O)[O-])no1,0.25%
13,CC(C)(C)c1ccc(C(=O)Nc2cc(Cl)c(Br)cc2C(=O)O)cc1,-1.31%
14,CCc1ccc(NC(=O)N2CCc3ccccc3C2)cc1,1.53% (active)
15,CC(=O)O[C@@]1(C(C)=O)CCC2[C@H]3C=C(C)C4=CC(=O)CC[C@@]4(C)C3CC[C@]21C (some centres not stated),-1.19%
16,CN(C)/C=C1/C(=O)Nc2ccccc21,1.06% (active)
17,c1ccc(Cc2c(-c3ccco3)nc3c4ccccc4ccn23)cc1,3.52% (active)
18,Cc1cc(NC(=O)CSCC(=O)NC(C)c2ccccc2)no1 (configuration not stated),-1.09%
19,N#Cc1ccc(C2N=C(c3ccccc3)NO2)cc1 (configuration not stated),0.03%
20,Nn1c(SCC(=O)Nc2ccc(S(N)(=O)=O)cc2)nnc1-c1n[nH]c2c1CCC2,-0.68%
21,COC(=O)[C@H](C(C)C)N(CCc1cn(Cc2ccccc2)nn1)S(=O)(=O)c1ccc(F)cc1Br,-1.33%
22,CC1CCN(c2ccc(S(=O)(=O)Nc3cc(C(=O)O)cc(C(=O)O)c3)cc2[N+](=O)[O-])CC1,-1.44%

row,SMILES,activation
1,CC(=O)NC(c1cccc(F)c1)c1nc(-c2cccc(F)c2)cs1 (configuration not stated),-0.87%
2,CC(C)CNc1cccc2c1S(=O)(=O)N(Cc1cn(Cc3ccccc3C(F)(F)F)nn1)Cc1ccccc1O2,-0.93%
3,COc1ccc(N(CC(=O)N/N=C/c2cccs2)S(=O)(=O)c2ccc(OC)c(OC)c2)cc1,-1.66%
4,COC(=O)[C@]1(C#N)CC(=O)N(CC2CCCCC2)[C@@H]1c1ccccc1,0.53%
5,O=C(COc1ccc(-c2ccccc2)cc1)NN=C1CCCC1,-1.61%
6,Cc1ccc(-c2nc3ccccc3[nH]2)cc1N,2.5% (active)
7,C=CCn1c(SCC(=O)Nc2ccc(NC(C)=O)cc2)nc2sc(C)c(C)c2c1=O,-1.09%
8,OC(c1ccccc1)c1nc(-c2cnc3ccccc3c2)cs1 (configuration not stated),1.25% (active)
9,c1csc(-c2nnc(SCc3nc4ccccc4[nH]3)o2)c1,-0.86%
10,CC(c1ccc(N)cc1)c1cn(C)c2ccccc12 (configuration not stated),-1.36%
11,CC(C)c1ccc(C=NNc2ccc([N+](=O)[O-])cn2)cc1,1.01% (active)
12,Cc1ccc(NC(=O)COc2coc(CN3CCc4ccccc4C3)cc2=O)cc1Cl,-1.76%
13,CCn1c(SCC(C)=O)nc2sc3c(c2c1=O)CCCC3,-2.16%
14,CCOC(=O)/C=C/c1ccccc1O,-1.38%
15,CC(C)(C)NC(=O)C(c1cccnc1)N(C(=O)c1cnco1)c1ccc(C(C)(C)C)cc1 (configuration not stated),-2.05%
16,COc1ccc(NCCc2ccccn2)cc1,1.17% (active)
17,COc1ccc(-n2c(SCC(=O)Nc3ccc4cn[nH]c4c3)nnc2-c2cccnc2)cc1,-1.16%
18,Cc1ccccc1OCc1nnc(SCC(=O)N2c3ccccc3Sc3ccc(Cl)cc32)o1,-1.28%
19,CC(C)Oc1ccc(C(=O)NCC(=O)Nc2ccc3c(c2)CCC3)cc1,-0.37%
20,N#CCC[C@H]1CC[C@]2(CCCN(Cc3ccc(Cl)cc3)C2)O1,-1.32%
21,CCCn1nc(C(=O)NNC(=O)CSCC(=O)Nc2cc(C)on2)c2ccccc2c1=O,-0.87%
22,COc1ccc(-n2c(SCC(=O)OC(C)C)nnc2-c2ccccn2)cc1,-1.58%

row,SMILES,activation
1,NC1=NN(c2cccc(C(=O)O)c2)C(=O)C1,0.3%
2,O=c1[nH]c(CCl)nc2cc(-c3ccc(Cl)cc3)sc12,1.53% (active)
3,CCS(=O)(=O)c1cc([N+](=O)[O-])c(Sc2ccccc2N)s1,0.94% (active)
4,COc1ccccc1C(=O)NCCC(=O)NC1=NCCS1,-0.76%
5,COC(=O)[C@]12C[C@H](CC(=O)NCc3cccs3)C(=O)N(CCc3ccc(OC)c(OC)c3)C1=C[C@H](C(C)C)O[C@@H]2C1CC1,-0.56%
6,Cc1ccc(Cn2cc(COC(=O)N(C)Cc3ccccc3)nn2)cc1,-0.46%
7,CCCC(NC(=O)c1ccco1)c1nc2ccccc2[nH]1 (configuration not stated),-0.66%
8,Nc1nc(Nc2ccccc2F)nc(NC2CCCCC2)c1[N+](=O)[O-],-0.48%
9,C/C(=C\c1ccco1)CN1CCC(N2CCC(C(=O)N3CCOCC3)CC2)CC1,1.16% (active)
10,NC(=O)C1(N2CCCCC2)CCN(C(=O)c2ccc(C#Cc3ccccc3)o2)CC1,-1.3%
11,C#CCNC(=O)C[C@H]1C[C@@]2(C(=O)OC)C(=C[C@H](C(C)C)O[C@@H]2C2CC2)N(Cc2ccco2)C1=O,-1.02%
12,c1cncc(CNc2ccnc(-c3ccc4c(c3)OCO4)n2)c1,-1.42%
13,COc1cccc(NC(=O)CC2C(=O)NCCN2C(=S)Nc2ccc(F)cc2)c1 (configuration not stated),-1.35%
14,Cc1ccc(NC(=O)C2CCCN2C(=O)OCc2ccccc2)cc1C (configuration not stated),-0.56%
15,COC(=O)c1ccccc1-n1cc(COC(=O)NCCc2ccccc2)nn1,-1.12%
16,O=S1(=O)c2c(NCc3ccco3)cccc2Oc2ccccc2CN1Cc1cn(Cc2cccc(C(F)(F)F)c2)nn1,-1.24%
17,Cc1c(C(C)c2ccccc2O)[nH]c2ccccc12 (configuration not stated),-0.11%
18,Cc1ccc(S(=O)(=O)N2CCN(CC(=O)N/N=C/c3ccc(Br)s3)CC2)cc1,-1.5%
19,O=C(CCl)NC1CCCCN(Cc2cccc(C(F)(F)F)c2)C1=O (configuration not stated),-1.24%
20,CCC(=O)OCCCN1C(=O)CCC12CCC(c1ccccc1)CC2 (configuration not stated),-0.68%
21,CCC(=O)N1CCC(C(N)=O)(N2CCCCC2)CC1,-1.29%
